For 31 compounds, outcome and AC50 results are on record in PubChem BioAssay (EPA / NIEHS).

More than one record can exist for a structure, and the calls need not agree. Active and inactive are the calls of the source. The calls were made as follows: active = hit-call score of the fitted dose curve at least 0.9, where 1 is the maximum; inactive = score below 0.9.

Sequence of Nuclear factor erythroid 2-related factor 2 (Homo sapiens) (Q16236 whole entry, looked up): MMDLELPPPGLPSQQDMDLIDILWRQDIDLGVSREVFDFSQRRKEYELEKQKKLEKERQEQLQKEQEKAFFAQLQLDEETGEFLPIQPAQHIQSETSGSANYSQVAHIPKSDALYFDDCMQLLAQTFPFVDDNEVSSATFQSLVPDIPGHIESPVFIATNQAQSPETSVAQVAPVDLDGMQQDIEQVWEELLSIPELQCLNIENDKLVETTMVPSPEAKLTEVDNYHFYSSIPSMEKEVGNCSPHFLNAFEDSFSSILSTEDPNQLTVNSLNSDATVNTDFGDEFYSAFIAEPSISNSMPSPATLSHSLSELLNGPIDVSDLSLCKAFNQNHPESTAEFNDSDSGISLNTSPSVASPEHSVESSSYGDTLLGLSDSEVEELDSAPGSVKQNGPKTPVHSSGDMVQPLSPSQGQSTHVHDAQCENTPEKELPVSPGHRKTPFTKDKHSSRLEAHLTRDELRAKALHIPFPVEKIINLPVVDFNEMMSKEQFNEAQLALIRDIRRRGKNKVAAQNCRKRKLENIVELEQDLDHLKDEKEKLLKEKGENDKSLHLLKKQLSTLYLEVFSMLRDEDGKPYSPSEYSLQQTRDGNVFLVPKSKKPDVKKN

Read-out in the assay: Nuclear factor erythroid 2-related factor 2 (Homo sapiens) (UniProt Q16236)
Nature of the assay: LTEA_HepaRG_NFE2L2: Life Technologies and Expression Analysis (LTEA) Assay for Nuclear factor erythroid 2-related factor 2 (NFE2L2) Transcription Factor using HepaRG (AID 2283527).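 As to outcome: TaqMan qRT-PCR transcript level normalised to ACTB GAPDH and POLR2A housekeeping genes.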 The conditions noted are these: mRNA level, 48 h; actives raise or lower the signal. On the procedure:
LTEA_HepaRG is a cell based, multiplexed-readout assay that uses HepaRG, a human liver cell line, with measurements taken at 48 hours after chemical dosing on a 96-well plate.LTEA_HepaRG_NFE2L2 is one of 102 assay component(s) measured in the LTEA HepaRG cell culture assay. It is a marker of Inflammation/injury.Data from the assay component LTEA_HepaRG_NFE2L2 was analyzed into 1 endpoint. This assay endpoint, LTEA_HepaRG_NFE2L2, was analyzed with bidirectional fitting relative to DMSO as the negative control and baseline of activity. Using a type of inducible reporter, measures of mRNA induction for gain or loss-of-signal activity can be used to understand regulation of transcription factor activity. To generalize the intended target to other relatable targets, this assay endpoint is annotated to the dna binding intended target family, where the subfamily is basic leucine zipper.
A total of 1060 chemcials from the ToxCast library were tested in eight-point concentration-response experiments. Cell culture and cytotoxicity assays were conducted at Thermo Fisher Scientific's Custom Services facility (Madison, WI). A single lot of human HepaRG cells (Thermo Fisher Scientific, Frederick, MD) was used for the cell culture experiments. 96-well format collagen type I coated plates of human HepaRG cells were prepared using established methods. Briefly, cryopreserved HepaRG cells were thawed, plated at a density of approximately 100,000 cells/well in HepaRG Thaw, Plate, and General Purpose media (HPRG770, Thermo Fisher Scientific), and incubated for 48 hours. 0.5% DMSO was selected as vehicle control to balance the requisite need of DMSO in HepaRG cultures to maintain differentiation (for example, baseline metabolism, proportions of hepatocytes vs. cholangiocytes), while enabling further hepatic receptor pathway activation (for example, PXR and CAR) in response to chemical exposure. 48 hours after plating, the culture medium was replaced with HepaRG Serum-Free Incudtion Media. Cells were exposed to each test chemical in duplicate and maintained in CO2 incubators for another 48 hours. Chemical plates were thawed to room temperature and 200x concentrations of treatment groups were prepared. 8-point conentration-reponse curves were made with the highest exposure at 100 uM, followed by half-log dilutions, all in 0.5% DMSO. Each test plate contained variouse controls, induction positive controls (1mM phenobarbital), cytotoxicity positive controls ([…] aflatoxin B1), vehicle controls (0.5% DMSO), and total lysis controls (0.5% DMSO). Cell morphology images were taken using an Essen IncuCyte FLR automated microscope, with six 96-well plates imaged in about 24 minutes. Images were captured and exported and JPEG files. Spent culture media was transfered to black-well plates for the LDH assay, and remaining media was sorted at -80 C for later use. Cells were treated with RLT buffer and frozen until shipped for gene expression analysis. Total RNA was isolated from the cell suspension in 75 uL of Buffer RLT (Qiagen, Germantown, MD 20874) by Quintiles/Expression Analysis (Durham, NC) using a custom isolation procedure. Total RNA from each plate well was transferred to a preamplification plate. Fluidigm's 96.96 Dynamic ArrayTM (Fluidigm, Amsterdam, the Netherlands) technology was used for gene expression analyses by quantitative reverse transcription polymerase chain reaction (qRT-PCR, performed by Quintiles/Expression Analysis, Durham, NC)89. Standard TaqManTM Assays (Applied Biosystems/ThermoFisher Scientific, Foster City, CA) were used to assess the expression of 93 genes selected based on their selectivity and sensitivity to important hepatic receptors known to be modulated by environmental chemicals; importance in human hepatocyte functionality; and hepatotoxicity. […]
As for `CC12CC1(C)C(=O)N(c1cc(Cl)cc(Cl)c1)C2=O` (configuration not stated), the result was inactive. In the case of `C=C(C)C(=O)[O][Sn]([CH2]CCC)([CH2]CCC)[CH2]CCC`, the AC50 (as a rule, the concentration at which the activity in the assay is half-maximal) is 61.3 µM (active). On to `C[C@@H]1C[C@@H]([C@H](O)CC2CC(=O)NC(=O)C2)C(=O)[C@@H](C)C1`, for which the AC50 was 30.3 µM (active). Take `CCCCCCCCc1ccc(O)cc1`: the result was inactive. With `O=C(Nc1ccc2[nH]ccc2c1)c1cc2cc(F)ccc2n1Cc1cccc(F)c1`, the AC50 is 47.1 µM (active).

On to `CC(C)(C)CC(C)(C)c1ccc(O)cc1`, for which the compound was classed as inactive. Consider `CCOP(=S)(OCC)Oc1nc(Cl)c(Cl)cc1Cl`, for which the outcome was inactive. With `O=C(O)C(Cl)(Cl)Cl`, the call was inactive. Turning to `C=CC(=O)OCCCCCC(C)C`, the outcome was inactive. Regarding `CC(=O)[O][Hg][c]1ccccc1`, the half-maximal activity concentration (AC50) is 23.4 µM (active). `O=[N+]([O-])c1ccc(O)c([N+](=O)[O-])c1`: the half-maximal activity concentration (AC50) was 12.7 µM (active). Take `CCN1CCC2(CC1)COc1cc3c(cc12)N(C(=O)c1ccc(-c2ccc(-c4nnc(C)o4)cc2C)cc1)CC3`: the outcome was inactive. For `O=C(O)C(F)(F)C(F)(F)C(F)(F)C(F)(F)C(F)(F)C(F)(F)C(F)(F)C(F)(F)C(F)(F)C(F)(F)F`, the call was inactive.

Consider `C[C@]12CCC(=O)C[C@@H]1CC[C@@H]1[C@@H]2CC[C@]2(C)[C@@H](O)CC[C@@H]12`, for which the call was inactive. For the compound `CC(C)(c1ccccc1)c1ccc(O)c(C(C)(C)c2ccccc2)c1`, the AC50 is 50 µM (active). On to `Oc1cccc2cccnc12`, for which the outcome was inactive. On the same count and under the same terms, then `NC(=O)O`, with “inactive”; and `Cc1ccccc1N`, with “inactive”. For the compound `CC(C)(C)c1cc(O)ccc1O`, the compound was classed as inactive. For the compound `Cn1sc(Cl)cc1=O`, the compound was called inactive. Consider `O=C1C2(Cl)C3(Cl)C4(Cl)C(Cl)(Cl)C5(Cl)C3(Cl)C1(Cl)C5(Cl)C24Cl` (configuration not stated), for which the AC50 was 92.1 µM (active). With `CC(C)(OO)c1ccccc1`, the compound was called inactive.

On to `ClCC(Cl)CCl`, for which the compound was classed as inactive. Regarding `COc1cc(-c2ccc(N)c(OC)c2)ccc1N`, the AC50 was 50 µM (active) and the compound was called inactive. Turning to `ClC1(Cl)C2(Cl)C3(Cl)C4(Cl)C(Cl)(Cl)C5(Cl)C3(Cl)C1(Cl)C5(Cl)C24Cl` (configuration not stated), the compound was classed as inactive. For the compound `CCC(C)(C)c1ccc(O)c(C(C)(C)CC)c1`, the compound was called inactive. On to `CN(C)N=O`, for which the outcome was inactive. `CCOP(=S)(OCC)SCSP(=S)(OCC)OCC`: the result was inactive. On the same count and under the same terms, the result for `CCC(=O)C(CC(C)N(C)C)(c1ccccc1)c1ccccc1` (configuration not stated) reads “inactive”.

Regarding `O=c1[nH]c(=O)[nH]c(=O)[nH]1`, the compound was called inactive. `O=C(O)C(F)(F)C(F)(F)C(F)(F)C(F)(F)C(F)(F)C(F)(F)F`: the outcome was inactive.
